Rows were chosen to be rich in hits. Some 1.3% of all compounds tested hit in one or more screens of this group.
p53 reactivator: re-activators of mutant p53; Potency, µM (doses to about 92.2 µM), for the others: at the top dose activity change, positive = activation, most hits filed as activators; hit rate 0.063% among 320,000; H1299 p53-A138V BP100-luciferase reporter, luminescence, 24 h; AID 504706; further: potency means the concentration at half of the fitted maximal effect; % of control where 0% means no effect; nearly all actives have a fitted effect of over 45% in size
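p53-null H1299 cells stably carrying temperature-sensitive p53-A138V and a BP100-luciferase reporter were pinned with compounds (4-point, 1:5 series) and held 24 hrs at 37 deg C. Luminescence was read 10 min after detection reagent.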
IL-2 act: activators of IL-2; IL-2 activation reporter assay, cell-based qHTS; stimulated with anti-CD3/CD4/CD28 beads; in transgenic mouse T cells; AID 652025; hit rate 0.065% among 360,000; activation, % (series mostly up to about 46 µM); in the data active means activation above about 50%; inconclusive means mostly about 30% to 49%; further: 0% is about no effect
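Screening format: compound pinned onto unstimulated transgenic mouse T cells, 60 min incubation, then anti-CD3/anti-CD4/anti-CD28 bead stimulation for 18 hours at 37 degrees C, followed by EGFP and DsRed detection.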
TCR activator: activators of T cell receptors | 330,000 tested, under 10 active | AID 504894 | primary human leukocytes, anti-CD3, IL-2 HTRF, 48 h | Potency, µM (titrated, usually from 9.22 µM), for inactives: top-dose activation of IL-2 secretion, most hits filed as activators; further: % of control where 0% means no effect
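IL-2 produced over 48 hr by a-CD3 bead-stimulated primary human leukocytes exposed to compounds was detected with a homogeneous time-resolved FRET immunoassay, 665nm acceptor signal after 320nm excitation.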
BRCA1 expr act: increases BRCA1 expression; MCF7-BRCA1-FFLuc reporter, luminescence, 48 h; response scale: scaled: vehicle 0%, 10 µM genistein 100%; Potency, µM (highest dose often 46.1 µM), inactives show at the highest dose activation, most hits filed as activators; hit rate 1.1% among 380,000; AID 624202; further: potency means the concentration at half of the fitted maximal effect; nearly all actives have a fitted effect of over 80% in size
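Quantitative HTS in MCF7 cells stably reporting BRCA1 expression via firefly luciferase. Compound treatment lasts 48 h at 37 °C in phenol-red free MEM. Activation is expressed relative to genistein at 10 microM and DMSO.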
Mito fusion act: inhibitors of mitochondrial division or activators of mitochondrial fusion | S. cerevisiae fusion-defective mutant growth rescue, CellTiterGlo 48 h | Potency, µM (titrated, usually from 46.1 µM), without a hit: top-dose growth rescue (activation), usual class: activators | hit rate 0.23% among 320,000 | AID 485298; further: potency means the concentration at half of the fitted maximal effect; % of control where 0% means no effect; nearly all actives have a fitted effect of over 45% in size
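S. cerevisiae fusion-defective temperature-sensitive mutants (e.g. fzo1-1, mgm1-5) grown 48 h at 37C in YPEG (ethanol/glycerol non-fermentable) medium with 23 nl compound per well; growth rescue read as CellTiterGlo luminescence.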
* hit, by the source's call; ? = inconclusive; . = no result shown; [ ] = another dose, or the depositor's remark. Unless noted, the call rests on the fitted dose curve; in most records, active means well fitted curve in the direction sought with a large enough effect; inconclusive means small, poorly fitted or top-dose-only effect, or another doubt; inactive means no such curve, though single readings can be large; an effect the other way counts as inactive or inconclusive.

SMILES	p53 reactivator	IL-2 act	TCR activator	BRCA1 expr act	Mito fusion act
O=C(Nc1cccc(O)c1)c1ccc([N+](=O)[O-])cc1Cl	?	1	-2%	5µM*	-4%
Fc1ccccc1-c1nc2ccccc2[nH]1	1%	0	-4%	4µM*	-5%
COc1ccc(C(=O)NCC(=O)OCC(=O)c2cccc3ccccc23)cc1	.	.	.	4%	.
Cc1ccc(N2CN=C(c3ccccc3)NC2=S)cc1	23%	1	3%	11µM*	0%
Cc1ccc(S(=O)(=O)N(C)C)cc1NC(=S)N(CCC#N)Cc1cccnc1	-1%	0	9%	8%	7.1µM*
CCOc1ccc(-c2nnc(N)s2)cc1	?	-1	-12%	?	5%
OC[C@H]1O[C@@H](c2nc(-c3ccc(Br)cc3)no2)C[C@@H]1O	.	0	.	7.9µM*	.
O=C1CN(C(=O)COc2ccc(Cl)cc2Cl)c2ccccc2N1	-2%	-2	-1%	23%	0%
CCCN1CNc2c(c(=O)[nH]c(=S)n2CCc2ccccc2OC)C1	.	.	.	-12%	.
O=[N+]([O-])c1ccc(-c2cn3c(n2)SCC3)cc1	.	0	0%	8.9µM*	.
O=C(OCc1ccccc1)N1CCN(/[N+]([O-])=N/Oc2ccc([N+](=O)[O-])cc2[N+](=O)[O-])CC1	.	.	.	0%	.
CCC(C)N1C(=O)S/C(=C/c2ccc(N3CCOCC3)cc2C)C1=O (stereo not given)	?	-5	0%[46.1 µM]	8.9µM*	?
N#CC(C(=O)c1ccco1)c1ccccn1 (stereo not given)	?	0	3%	14µM*	1%
O=C(Nc1ccc2nc(C3CC3)n(Cc3ccccc3)c(=O)c2c1)C1CC1	11%	-2	9%	113%	1%
COc1ccc(NC(=O)c2ccc3snnc3c2)cc1	?	0	-3%[46.1 µM]	6.3µM*	4%
CCOc1cc(/C=N/NC(=O)c2ccc(NC(=O)C3CC3)cc2)ccc1O	7%	0	-8%	-24%	3%
CC(=O)N1N=C(c2ccc(C)o2)CC1c1ccc(Br)cc1 (stereo not given)	13%	-3	-7%	10µM*	0%
C=C1C=C(C(F)F)n2ncc(C(=O)Nc3ccc(N(CC)CC)cc3)c2N1	.	.	.	3%	.
Nc1ccc(C#Cc2ccc3c(=O)c4ccccc4oc3c2)cc1	11%	-4	5%	10µM*	0%
CCN(CC)CCNC(=O)c1ccc2c(c1)NC(=O)C(CS(=O)(=O)Cc1ccc(F)cc1Cl)N2 (stereo not given)	.	.	.	.	-10%
CC(=O)Nc1ccc(OCC(O)Cn2c(C(C)C)nc3ccccc32)cc1 (stereo not given)	-3%	72*	2%	4%	-4%
O=C(Cc1csc(NC(=O)Nc2ccc(Cl)cc2)n1)NC1CCCC1	22%	-1	3%	-26%	0%
O=C(CSC1=Nc2ccccc2N=C(c2ccc(F)cc2)C1)NCc1ccc(Cl)cc1	.	.	.	-39%	.
Cc1cccn2cc(-c3ccc(F)cc3)nc12	.	0	0%	100%	-4%
C/C(N)=C(/C#N)C(=O)CSc1ccc2c(c1)OCCO2	40µM*	0	-1%	?	-1%
SMILES	p53 reactivator	IL-2 act	TCR activator	BRCA1 expr act	Mito fusion act
NCC(=O)c1c[nH]c2ccccc12	.	.	.	13%	.
N#Cc1c(N2CCOCC2)nsc1-c1ccc(C(F)(F)F)cc1	3%	2	13%	5µM*	-6%
O=C(c1ccc(F)cc1)N1CCC(c2ccccc2)C1 (stereo not given)	16%	-3	-1%	6.3µM*	-3%
O=C(Cc1cccs1)NCc1cccc(Cl)c1	17%	-2	2%	13µM*	9%
Cc1nc2cc(NC(=O)CCS(=O)(=O)c3ccccc3)ccc2s1	32µM*	-1	-15%[46.1 µM]	?	-9%
CCc1ccc(-n2c(=O)c3sc4ccccc4c3n(CC(=O)N(CC)Cc3ccccc3)c2=O)cc1	.	.	.	0%	.

Screening data: PubChem BioAssay, National Center for Advancing Translational Sciences (NCATS)
